# Measured values: ChEMBL document CHEMBL4513216, “Probing the Open Global Health Chemical Diversity Library for Multistage-Active Starting Points for Next-Generation Antimalarials” (ACS Infect Dis, 2020)
# The campaign covered roughly 69,000 compounds. About 8,600 (12%) showed an effect of 50% or more. Many of the other results were omitted from the sample, so strong results are more common in it than they were.
# Tested on: Plasmodium berghei
# Experiment: Screen against P. berghei liver stage (PbLuc), transformed with Luciferase, at 10uM
# Type: functional, HepG2
# Conditions: tested at 10 uM
row,SMILES,INHIBITION [%]
1,COCCC1(C(=O)O)CCN(c2cc(C)c3ccccc3n2)CC1,62.8
2,Cc1cnn(CCC(=O)N2CCCC(c3ccn[nH]3)C2)c1 (stereo unspecified),-19.4
3,CSc1ccc(C(C(=O)O)N2CCCC2)cc1 (stereo unspecified),34.9
4,CN1CCn2c(-c3cnn(C)c3)cnc2C12CCN(CC1CC1)CC2,0.804
5,Cc1csc(C2(NCc3nc(-c4ccco4)oc3C)CCCC2)n1,64.5
6,CC(NC(=O)c1cc(-c2cccc(Cl)c2)no1)C(=O)N1CCCC1 (stereo unspecified),86.9
7,O[C@H]1Cc2ccccc2[C@H]1Nc1ncccc1C(F)(F)F,56.3
8,Cc1cc(C(=O)N[C@H]2CN(CCC(N)=O)C[C@@H]2C2CC2)sc1C,50.5
9,Cc1noc(C)c1-c1cncc(C2CCCN2Cc2cn(C)cn2)n1 (stereo unspecified),26.8
10,COc1ccc(OC)c(C(C)Nc2ncnc3c2NC(=O)CN3)c1 (stereo unspecified),24.2
11,Oc1cccc(CN2C[C@@H]3CC[C@H]2CN(Cc2ccc(F)cc2)C3)c1,39.5
12,CC(=O)N1CCc2ncc(CNC(=O)C3CCC3)n2CC1,15.4
13,Cc1nc(Nc2nncs2)cc(C2CCCN2)n1 (stereo unspecified),-8.275
14,c1ccc(Cc2nnc(CN3CCCC3Cn3cccn3)o2)cc1 (stereo unspecified),24
15,O=C(CCCn1cncn1)NC1(c2ccccc2)CCC1,-21.5
16,NC(=O)CC1CCCN(c2cncc(OCc3ccccc3)n2)C1 (stereo unspecified),27.6
17,CCCN1CCC2(Cc3ccccc3NC2=O)C1 (stereo unspecified),36.2
18,Cc1ccccc1CC1(CO)CCCN(c2ncncc2C(C)C)C1 (stereo unspecified),68.4
19,COc1cccc(C(C(=O)O)N2CCC(Cn3cccn3)CC2)c1OC (stereo unspecified),19.8
20,Cc1nn(C)c(C)c1C1COCCN1c1ncnc2c(C)cccc12 (stereo unspecified),28.6
21,COCc1nc(N(C)C)ncc1C(=O)OC,66.5
22,Cc1noc([C@@H]2C[C@@H]3CCN(c4nnc(C)s4)C[C@H]3O2)n1,-21.1
23,CCN(Cc1ccc2c(c1)OCO2)C(=O)Cn1cccnc1=O,37.9
24,CC(C)N1CCCC(CNC(=O)c2ccnc(-n3ccnc3)c2)C1 (stereo unspecified),-33
25,CC(C)n1cc(C(=O)N2CCN(c3cccc(C(F)(F)F)c3)CC2)cn1,62.8
26,Cc1cc(C)nc(N2CCC(C(=O)Nc3ccc(C(C)C)cc3)CC2)n1,20.2

row,SMILES,INHIBITION [%]
1,CN1CCC2(CCCN(C(=O)c3cncn3C)C2)CC1,29
2,CCN(CC)CC1CCN(Cc2ncc(C(C)(C)C)o2)CC1,47.4
3,Cc1nc(N2CCN3CCCCC3C2)nc2cc(S(C)(=O)=O)ccc12 (stereo unspecified),20.6
4,Cc1cc(N2CCC3(CCCN(CCO)C3=O)C2)nc2cc(Cl)ccc12 (stereo unspecified),16.1
5,CNC(=O)[C@@H]1C[C@@H](NC(=O)Cc2cccs2)CN1C1CCOCC1,23.5
6,COCCNC(=O)[C@@H]1C[C@@H]2CCN(c3ncccn3)C[C@H]2O1,4.57
7,CN(C)C(=O)NCc1cc2n(n1)CCN(CC1[C@H]3CNC[C@@H]13)C2 (stereo partly specified),43.5
8,O=C1Nc2ccccc2CC12CCN(CCO)C2 (stereo unspecified),-36.2
9,CN(Cc1ccco1)[C@@H]1CN(Cc2cccnc2)C[C@@H]2CCCO[C@@H]21,30.4
10,Cn1cc(CN2C[C@H]3CCC[C@@]3(COCC3CC3)C2)cn1,8.6
11,Cc1noc(C2CCN(C(=O)c3cc(Cl)c(Cl)n3C)CC2)n1,16.6
12,c1ccc(-n2cc(CNCC3CCCN3c3cccnn3)cn2)cc1 (stereo unspecified),41.5
13,CC(C)c1nc(C2CCCN(C(=O)c3ccc(N(C)C)nn3)C2)no1 (stereo unspecified),30.3
14,Cc1ccccc1N1CCN(C(=O)c2cnn(C(C)C)c2)C(C)C1 (stereo unspecified),12.1
15,CCOCC1CN(C(=O)c2cnoc2C)Cc2cn(C)nc21 (stereo unspecified),51.2
16,Cc1cccnc1CN1CC[C@@](C)(O)[C@H](Oc2ccccc2)C1,24.4
17,CCc1nnc2n1CCN(C(=O)c1ccc3cc[nH]c3c1)C2,-7.53
18,CS(=O)(=O)N1CC(c2ncn3ccccc23)C1,70.4
19,CS(=O)(=O)NC1CCCN(C(=O)Nc2cccnc2)C1 (stereo unspecified),37.3
20,CN(Cc1cncnc1)[C@H]1CN(C(=O)c2ccco2)[C@@H]2CCCO[C@@H]21,-35.8
21,COCCC(=O)N1CCC(c2noc3nc(C)cc(C(F)(F)F)c23)CC1,38.1
22,COCCCOc1ccc(C(=O)N(C)CCC(C)C)cn1,39.7
23,CCn1ccnc1CN1CCN(Cc2ccc(C#N)cc2)CC1,48.1
24,CC(C)CNC(=O)CNC(=O)NC(c1nccs1)C1CC1 (stereo unspecified),8.59
25,Cc1ccc(-c2nc(CN3CCC(N4CCNC4=O)CC3)co2)cc1,26.5
